Laboratory results published in PubChem BioAssay AID434969 (The Scripps Research Institute Molecular Screening Center, 2010).
The list shows a part of the results. Values without a mark were called inactive.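 How the source made its calls: active means mean activation over three repeats above the cutoff from the earlier oxytocin receptor agonist screen (cut at about 20% in these data); inactive means the rest.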

Molecular target: Oxytocin receptor (Homo sapiens) (UniProt P30559)
Test: oxytocin receptor activation, calcium signal – fluorescence, CHO-OTR cells, triplicate, counter-screen for V1R agonist project (AID 434969);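 further: peak over minimum fluorescence ratio within a 100 second FLIPR read; 0% = DMSO only wells and 100% = oxytocin high control wells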
Conditions: Fluo-8 calcium fluorescence, at 3 µM, stronger effect = higher value

Oxytocin receptor (Homo sapiens), sequence (P30559 whole entry, looked up): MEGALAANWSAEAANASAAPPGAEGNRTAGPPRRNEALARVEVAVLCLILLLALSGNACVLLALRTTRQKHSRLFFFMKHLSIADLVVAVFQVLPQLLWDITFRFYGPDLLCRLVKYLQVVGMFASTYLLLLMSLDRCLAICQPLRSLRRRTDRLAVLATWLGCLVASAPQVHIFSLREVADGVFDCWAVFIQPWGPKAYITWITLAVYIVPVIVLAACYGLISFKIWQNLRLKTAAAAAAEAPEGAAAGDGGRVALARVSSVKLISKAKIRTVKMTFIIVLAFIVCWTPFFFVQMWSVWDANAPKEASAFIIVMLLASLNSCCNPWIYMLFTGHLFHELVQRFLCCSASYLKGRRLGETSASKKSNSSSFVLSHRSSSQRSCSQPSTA

Row | SMILES | activation [%]
1 | CC1(C)S[C@@H]2[C@H](N=CN3CCCCCC3)C(=O)N2[C@H]1C(=O)O | 0.49
2 | CCN(CC)c1ccc(/C=N/NC(=O)c2cnccn2)c(O)c1 | 9.1
3 | CCN(CC)c1ccc2cc(C(N)=O)/c(=N\NC(=O)c3ccncc3)oc2c1 | 15.6
4 | O=c1c2cc(Br)ccc2nc(-c2cccc(Cl)c2)n1O | 15.4
5 | O=C(CN1CCN(c2cccc(Cl)c2)CC1)Nc1ccc(S(=O)(=O)N2CCOCC2)cc1 | 5.65
6 | O=C(c1ccccc1)c1ccc(OCC(O)CN2CCCC2)cc1 (stereo not drawn) | 2.06
7 | Fc1cccc(Cl)c1COc1ccc(-c2nnco2)cc1 | -0.58
8 | Cc1cc(C)c(/C=C2\C(=O)Nc3ccccc32)[nH]1 | 16.6
